Data published in PubChem BioAssay (NCATS).
Inconclusive results are not listed. Calls of active or inactive are those of the source. The call rests on the fitted dose curve; in most records, active means well fitted activation curve with a large enough effect; inconclusive means small, poorly fitted or top-dose-only effect; inactive means no such curve, though single readings can be large or run the other way.

target: Cellular tumor antigen p53 (Homo sapiens) (UniProt P04637); assay: Primary qHTS for small molecule compounds that upregulate eGFP-tagged delta133p53alpha (in N-terminal) cells. (AID 2060322); conditions: NCI-H358 eGFP-delta133p53alpha fluorescence, 24 h; activation: stronger effect = higher value; further: nearly all actives have a fitted effect of over 75% in size;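 on activation: series mostly up to about 56 µM; 0% = DMSO vehicle and 100% = reference activator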
Outline: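 NCI-H358 cells pre-induced 24 h with 10 ng/ml doxycycline to express N-terminal eGFP-delta133p53alpha, then dosed 24 h at 37C without doxycycline; fixed, Hoechst-stained, GFP intensity by laser scanning cytometry, normalized to DMSO (0%) and 57.5 uM 5-azacytidine (100%).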
Potency means the concentration at half of the fitted maximal effect.

Sequence of Cellular tumor antigen p53 (Homo sapiens) (P04637 whole entry, looked up): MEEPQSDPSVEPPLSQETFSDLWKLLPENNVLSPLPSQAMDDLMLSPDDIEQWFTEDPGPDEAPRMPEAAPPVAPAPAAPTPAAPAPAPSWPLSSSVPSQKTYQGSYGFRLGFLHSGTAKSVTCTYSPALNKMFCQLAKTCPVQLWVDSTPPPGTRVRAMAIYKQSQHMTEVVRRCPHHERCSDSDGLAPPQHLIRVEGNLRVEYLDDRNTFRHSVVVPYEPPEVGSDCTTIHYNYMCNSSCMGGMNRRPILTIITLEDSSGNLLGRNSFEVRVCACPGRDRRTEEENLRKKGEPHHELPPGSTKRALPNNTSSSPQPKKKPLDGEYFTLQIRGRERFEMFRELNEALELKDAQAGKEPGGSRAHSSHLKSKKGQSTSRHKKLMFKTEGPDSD

| SMILES | activation | Potency |
| --- | --- | --- |
| OCc1ccc(Cl)cc1Cl | -7.53% (inactive) | – |
| CO[C@H]1C=CC=C(C)C(=O)NC2=CC(=O)C(NCCN(C)C)=C(C[C@@H](C)C[C@H](OC)[C@@H](O)[C@@H](C)C=C(C)[C@@H]1OC(N)=O)C2=O | 14.6% (inactive) | – |
| O=C(O)CCC(=O)c1ccc(-c2ccccc2)cc1 | -11.9% (inactive) | – |
| CC(C)(C)[C@H](NC(=O)c1ccc(N)c(Cl)c1)C(=O)N1CCC[C@@H]1C(=O)N[C@H](C#N)CC(=O)O | -1.07% (inactive) | – |
| COc1ccc(C(=O)NCc2ccc(OCCN(C)C)cc2)cc1OC | -28.8% (inactive) | – |
| Cc1cc(O)c2ccccc2c1O | – | 34.7 µM (active) |
| CC(Oc1c(Cl)cccc1Cl)C1=NCCN1 (stereo not given) | 3.35% (inactive) | – |
| CCOC(=O)C(O)c1ccccc1 (stereo not given) | -24.3% (inactive) | – |
| CCOc1ccc(NC(=O)CC(C)O)cc1 (stereo not given) | -0.837% (inactive) | – |
| Cc1onc(-c2c(Cl)cccc2Cl)c1C(=O)Cl | -15.3% (inactive) | – |
| C=CCNc1c(O)cc2c(O)c1C[C@@H](C)C[C@H](OC)[C@@H](O)[C@@H](C)C=C(C)[C@H](OC(N)=O)[C@@H](OC)C=CC=C(C)C(=O)N2 | 1.58% (inactive) | – |
| NC(=S)N/N=C/c1cccnc1 | 0.565% (inactive) | – |
| CC[C@H]1OC(=O)[C@H](C)[C@@H](O[C@H]2C[C@@](C)(OC)[C@@H](O)[C@H](C)O2)[C@H](C)[C@@H](O[C@@H]2O[C@@H](C)C[C@H](N(C)C)[C@@H]2O)[C@](C)(O)C[C@@H](C)C(=O)[C@H](C)[C@@H](O)[C@]1(C)O | 29.3% (inactive) | – |
| CCCCOc1ccc(OCCCN2CCOCC2)cc1 | 22.6% (inactive) | – |
| OCCN1C[C@H](O)[C@@H](O)[C@H](O)[C@@H]1CO | 24.9% (inactive) | – |
| Cc1ccc2c(Cl)cc(Cl)c(O)c2n1 | 7.34% (inactive) | – |
| Cc1c(-c2ccccc2)oc2c(C(=O)OCCN3CCCCC3)cccc2c1=O | -16.7% (inactive) | – |
| CCCCc1cc2ccccc2c(OCCN(C)C)n1 | -0.565% (inactive) | – |
| COc1ccc(-c2oc3c(CC=C(C)C)c(OC4O[C@H](CO)[C@@H](O)[C@H](O)[C@@H]4O)cc(O)c3c(=O)c2OC2O[C@@H](C)[C@H](O)[C@@H](O)[C@@H]2O)cc1 (stereo not given in full) | -27.6% (inactive) | – |
| Cc1cn([C@H]2C[C@H](F)[C@@H](CO)O2)c(=O)[nH]c1=O | 0.837% (inactive) | – |

| SMILES | activation | Potency |
| --- | --- | --- |
| Cc1c(C(=O)NCCO)[n+](=O)c2ccccc2n1[O-] | -11.7% (inactive) | – |
| CN(C)CCOc1ccc(C(=C(CCCl)c2ccccc2)c2ccccc2)cc1 | 17.8% (inactive) | – |
| O=C(CCl)Nc1ccc(S(=O)(=O)c2ccc(NC(=O)CCl)cc2)cc1 | 4.47% (inactive) | – |
| CCS(=O)(=O)c1ccc(OC)c(C(=O)OC)c1 | 19.8% (inactive) | – |
| CNC(=O)c1cnn(-c2nc(N)c3ncn([C@@H]4O[C@H](CO)[C@@H](O)[C@H]4O)c3n2)c1 | -18.4% (inactive) | – |
| O=C1C(c2[nH]c3ccccc3c2O)=Nc2ccccc21 | -0.565% (inactive) | – |
| c1ccc2sc(SN3CCOCC3)nc2c1 | 8.37% (inactive) | – |
| O=c1[nH]c2cc(C(F)(F)F)c(N3CCOCC3)cc2n(CP(=O)(O)O)c1=O | 6.21% (inactive) | – |
| O=c1c(-c2ccccc2)c1-c1ccccc1 | – | 30.9 µM (active) |
| O=C(O)CC(O)C(=O)O (stereo not given) | -26.6% (inactive) | – |
| CC(=O)N[C@H]1[C@H]([C@H](O)[C@H](O)CO)OC(C(=O)O)=C[C@@H]1N=C(N)N | 5.02% (inactive) | – |
| O=C(CCCl)NCCc1ccccc1 | -4.18% (inactive) | – |
| CCOC(=O)c1ccccc1O | -2.51% (inactive) | – |
| CO/N=C(\C(=O)O)c1csc(NC(=O)CCl)n1 | -17.5% (inactive) | – |
| Cc1cc(=O)n(-c2ccccc2)n1C | -16.7% (inactive) | – |
| NCC(=O)CCC(=O)O | -14.1% (inactive) | – |
| CC1(C)S[C@@H]2[C@H](NC(=O)[C@H](N)c3ccccc3)C(=O)N2[C@H]1C(=O)O | -15.3% (inactive) | – |
| COc1cc2nc(-c3cc(F)ccc3O)nc(N[C@@H]3CNC[C@@H]3C(C)(C)O)c2cc1OC | – | 34.3 µM (active) |
| O=Cc1ccc(O)c(O)c1O | -4.18% (inactive) | – |
| Cc1ccc(-c2ccccc2C#N)cc1 | -11.9% (inactive) | – |
